HT1080 IDH1KD tx – qHTS for induction of synthetic lethality in tumor cells producing 2HG: qHTS for the HT-1080-IDH1KD cell line; Potency, µM (top dose mostly 46.1 µM), for the others: top-dose activity, negative = toxicity, hits mostly cytotoxic; actives 2% (n = 360,000); HT-1080 IDH1 knockdown viability, ATP luminescence, 48 h; AID 686971, 2013;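 further: potency means the concentration at half of the fitted maximal effect; 0% = DMSO wells and -100% = cell-free medium wells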
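IDH1KD HT-1080 cells, 750/well, RPMI + 5% FBS; compound pinned after 2 h settling; 48 h, 37 °C; CellTiter-Glo luminescence; % activity normalised to DMSO and no-cell wells; curves fitted, classed by r2 and efficacy.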
HT1080NT lethal – qHTS for induction of synthetic lethality in tumor cells producing 2HG: qHTS for the HT-1080-NT fibrosarcoma cell line; HT-1080-NT fibrosarcoma viability, CellTiter-Glo ATP luminescence, 48 h; Potency, µM (titrated, usually from 46.1 µM), for the others: at the highest dose activity, negative = less viability, actives largely listed as cytotoxic; actives 1.6% (n = 360,000); AID 686970, 2013;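 further: NT is the 2HG producing partner of a matched IDH1 knockdown line; potency means the concentration at half of the fitted maximal effect; 0% = DMSO-treated cells and -100% = media-only wells without cells; nearly all actives have a fitted effect of over 55% in size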
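Read-out is CellTiter-Glo luminescence after 10 minutes at room temperature, following 48 hours' compound treatment of HT-1080-NT cells (750 cells/well, RPMI, 5% FBS, 37 degrees C).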
TDP1 cell noCPT – qHTS for Inhibitors of human tyrosyl-DNA phosphodiesterase 1 (TDP1): qHTS in cells in absence of CPT; DT40 Tdp1-/- hTDP1 cells, no CPT, ATP luminescence, 48 h; Potency, µM (doses to about 46.2 µM), for inactives: at the highest dose activity change, negative = growth inhibition, most hits filed as inhibitors; actives 15% (n = 420,000); further: potency means the concentration at half of the fitted maximal effect; nearly all actives have a fitted effect of over 55% in size
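Seeded 400 DT40-hTDP1 cells/well (vehicle DMSO, no 20 nM CPT); pinned compounds; ≥48 hr at 37 °C; CellTiter-Glo luminescence as viability measure.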
IL1B secr inh – qHTS for Inhibitors of Inflammasome Signaling: IL-1-beta AlphaLISA Primary Screen. THP-1 LPS/ATP IL-1B secretion, AlphaLISA, 16 h; stronger effect = lower value. activity change, % at 57.5 µM. actives 4.7% (n = 360,000); in the data active means activity change below about -50%; inconclusive means mostly about -30% to -49%
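THP-1 cells pretreated 1 hr with compounds (up to 57.5 uM final), then stimulated with LPS (250 ng/mL final) plus ATP (1.25 mM final); secreted IL-1B measured by AlphaLISA after 16 hr, decreased signal indicating inhibition.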
TDP1 cell CPT – qHTS for Inhibitors of human tyrosyl-DNA phosphodiesterase 1 (TDP1): qHTS in cells in presence of CPT | chicken DT40 Tdp1-/-;hTDP1 cells + 20 nM CPT, ATP luminescence, 48 h | Potency, µM (highest dose often 46.2 µM), for inactives: at the highest dose activity change, negative = growth inhibition, hits mostly inhibitors | actives 12% (n = 420,000) | AID 686979, 2013; further: potency means the concentration at half of the fitted maximal effect; nearly all actives have a fitted effect of over 55% in size
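Chicken DT40 Tdp1-/- cells complemented with human TDP1, 400 cells/well, exposed to compounds plus 20 nM camptothecin for at least 48 h at 37 C; viability read as ATP content by CellTiter-Glo luminescence.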
The depositor's hits bear a star; ? = inconclusive; / = no result shown; [ ] = remark or other dose. In the library only some 19% were active in any assay of this set; here they are far more common. Unless noted, the call rests on the fitted dose curve; in most records, active means well fitted curve in the direction sought with a large enough effect; inconclusive means small, poorly fitted or top-dose-only effect, or another doubt; inactive means no such curve, though single readings can be large; an effect the other way counts as inactive or inconclusive. Unless noted, on the % scale 0 is the no-effect control and ±100 the full control effect.

SMILES | HT1080 IDH1KD tx | HT1080NT lethal | TDP1 cell noCPT | IL1B secr inh | TDP1 cell CPT
O=C(O)c1cc([N+](=O)[O-])c(NCCC2=CCCCC2)c([N+](=O)[O-])c1 | -3% | -5% | -2% | 23 | -10%
O=C(COc1ccccc1F)Nc1c2c(nn1-c1ccccc1)CS(=O)(=O)C2 | -3% | 0% | 13% | 0 | 3%
COc1ccc(N2CC(C(=O)Nc3ccccc3C(=O)NCc3ccco3)CC2=O)cc1 (configuration not stated) | -1% | 0% | -9% | -5 | -24%
COc1cccc(-c2nnc(Nc3nc4c(F)cccc4s3)o2)c1 | 6.3µM* | 7.9µM* | 23µM* | 39 | 21µM*
Cc1ccc(Sc2oc(/C=N/n3cnnc3)cc2Br)cc1 | ? | 0% | ? | 6 | ?
CC(C)(C)OC(=O)N1CCC(c2c(C(=O)NCc3cccs3)cnn2-c2cccc(F)c2)CC1 | / | / | 16µM* | / | ?
Cc1ccc(CNc2oc(-c3ccco3)nc2C#N)cc1 | 0% | 2% | ? | 10 | 18%
CCOC(=O)C1=C(C)N(C)C(=S)NC1c1cc(OC)ccc1OC (configuration not stated) | -10% | 1% | 21µM* | -6 | ?
COc1ccc(C(CNC(=O)C(=O)Nc2ccc3c(c2)OCCO3)N2CCN(C)CC2)cc1 (configuration not stated) | 13% | -1% | -20% | -5 | -7%
CS(=O)(=O)N1CCN(c2ccc(NC(=O)c3ccc([N+](=O)[O-])o3)cc2)CC1 | ? | ? | 7.3µM* | -97* | 2.6µM*
COc1ccc(C(=O)NC(=S)Nc2ccc(Cc3ccncc3)cc2)cc1 | 21µM* | 18µM* | 18µM* | -64* | ?
O=C(CCCN1C(=O)C2CCCCN2C1=O)N1CCN(c2ccc([N+](=O)[O-])cc2)CC1 (configuration not stated) | -1% | -6% | 23µM* | -12 | ?
Cc1cc(C)c(/C=N/NC(=O)c2nnn(-c3nonc3N)c2CN2CCC(C)CC2)c(C)c1 | ? | ? | 21µM* | -14 | ?
COc1ccc(-c2cc(C(=O)NCCc3ccccc3)c3c(-c4ccccc4)[nH]nc3n2)cc1OC | / | / | ? | / | 16µM*
CC(C)OCCCNC(=O)c1nn(C)c2c1CSc1ccccc1-2 | / | / | 21µM* | / | ?
COc1ccccc1-c1cc(NCc2cnc(C)cn2)ncn1 | / | / | 6% | / | 14%
CCN(CC)C(=O)[C@H]1C[C@H](CC(=O)NC(C)(C)C)C(=O)N2CCc3c([nH]c4cc(CCC(=O)N(C)C)ccc34)[C@]12C | 4% | 8% | -18% | 19 | 0%
N=c1c2c(ncn1CCN1CCOCC1)Oc1ccc3ccccc3c1C2c1ccccc1 (configuration not stated) | -7% | -1% | 20% | ? | -10%
C=CCn1c(SCC(=O)Nc2cccc(S(N)(=O)=O)c2)nc2sc(C)c(C)c2c1=O | ? | -8% | ? | -61* | ?
O=C1c2cccc([N+](=O)[O-])c2C(=O)N1CCO | 16% | 13% | 1% | 10 | 2%
O=C(/C=C/c1ccc(F)cc1)N1CCCN(C(=O)/C=C/c2ccc(F)cc2)CC1 | 1% | 6% | ? | -25 | 16µM*
COc1ccc(Oc2cccc(Cl)c2CNC(=O)c2ccccc2C(=O)O)cc1 | 4% | -1% | -27% | 6 | ?
Cc1nc2cnc(OCc3ccccc3)nc2n(Cc2ccc(F)cc2)c1=O | / | / | -12% | / | 3%
Cc1ccc(CNC(=O)CCNC(=O)N2CCn3c2nc2ccccc23)cc1 | 10% | 11% | ? | 0 | -22%
COc1ccc(Nc2nccc(-c3ccc(C#N)cc3)n2)cc1 | -15% | 4% | ? | ? | -7%
SMILES | HT1080 IDH1KD tx | HT1080NT lethal | TDP1 cell noCPT | IL1B secr inh | TDP1 cell CPT
CCN(c1ccccc1)S(=O)(=O)c1ccc(OC)c(NC(=O)c2ccc(=O)[nH]c2)c1 | -4% | -3% | -22% | 7 | 27%
CCOc1ccc(C(=O)OCc2cc(=O)n3nc(C(C)C)sc3n2)cc1 | / | / | -8% | / | -12%
COc1cc(C2Nc3ccc4ccccc4c3C3=C2C(=O)CC(C)(C)C3)ccc1OC(C)C(=O)O (configuration not stated) | 1% | 4% | 26% | 14 | -22%
COC(=O)c1ccccc1NC(=O)CN(c1ccc(Cl)cc1)S(=O)(=O)c1ccc(OC)cc1 | / | / | 9.2µM* | / | 21µM*
Cc1ccccc1-n1cnc2c(sc3nc(N4CCOCC4)c4c(c32)CCCC4)c1=O | ? | ? | 15µM* | -29 | 18µM*
O=C(CN1CC(=O)Nc2ccccc21)NCCc1ccc(Cl)cc1Cl | 22% | 12% | -27% | -102* | -24%
FC(F)(F)c1cccc(Nc2nc(N3CCOCC3)nc(N3CCOCC3)n2)c1 | 2% | 4% | ? | -6 | 13µM*
COc1ccccc1CNC(=O)C1CCN(C(=O)N(C)C)CC1 | 6% | 13% | -21% | 15 | 2%
Cc1ccc(-c2nc(N/N=C/c3cccc([N+](=O)[O-])c3)c3ccccc3n2)cc1 | 11% | -2% | 15µM* | 13 | 13µM*
COC(=O)c1ccccc1NC(=O)/C=N/O | 0% | 4% | 2% | 0 | 14%
O=c1[nH][nH]c2c1[C@H](C1CCCC1)O[C@H](CCc1ccccc1)C2 | -1% | 13% | 18µM* | ? | 21µM*
COc1ccc(N2CCN(C(=O)C3CCCN(S(=O)(=O)c4cccc5cccnc45)C3)CC2)cc1 (configuration not stated) | 3% | 6% | ? | 8 | 16µM*
COc1ccccc1Nc1nc(C)cc(C)n1 | -3% | -3% | -1% | -15 | 10%
COc1cccc(N2CCN(C(=O)c3ccc(CSc4nc5ccncc5[nH]4)cc3)CC2)c1 | -13% | -11% | 18µM* | 18 | 18µM*
Cc1ccc2nc3c(nc2c1C)CCCC3 | 10% | 10% | -18% | 10 | 1%
CN1CCc2c(sc(/N=C/c3c[nH]c4ccccc34)c2C(N)=O)C1 | 1% | 2% | 16µM* | ? | -103%
CCCCn1c(N)c(N(CCOC)C(=O)c2cc(C)oc2C)c(=O)[nH]c1=O | -2% | 7% | 1% | 3 | 7%
CCC(CC)CN1C(Nc2ccccc2)=NC[C@@H]1CC(C)C | 2% | -13% | ? | -10 | ?
Cn1nnc2c(N3CCCCC3)ncnc21 | 21% | 17% | ? | / | ?
CCOC(=O)c1c(C)[nH]c(CCC(=O)Nc2cc(C)ccc2OC)c1C | / | / | 16µM* | / | ?
O=C(Nc1cc(S(=O)(=O)N2CCOCC2)ccc1O)c1ccc(NS(=O)(=O)c2ccc(Cl)s2)cc1 | -3% | -1% | -18% | 15 | 8%

Assay outcomes (PubChem BioAssay)
